# Source: article PMC4081100, “A DNA-binding-site landscape and regulatory network analysis for NAC transcription factors in Arabidopsis thaliana”
# Assays:
# Assay in all cases: universal protein binding microarray (PBM); transcription factors of Arabidopsis thaliana; high values mean tight binding
# GST-NTL6(1-168) = GST-NTL6(1-168) (Arabidopsis thaliana, UniProt Q9SCK6 1-168); conditions: protein: recombinant; tags: GST; chain copies: 2; dsDNA, one strand shown
# How it was run: (§1)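 Each value is a normalised enrichment score (E-score) describing binding. The GST-tagged proteins, NAC-domain, full-length or DNA-binding-domain, were induced in cells (zinc-finger proteins with zinc acetate added) and purified on glutathione–Sepharose 4B. They were applied at 200 to 500 nM final, in duplicate, to double-stranded custom all-10-mer Agilent 4 × 180K arrays, and gapped and ungapped 8-mers were scored.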
# GST-ANAC019 NAC domain = biological target: T1, GST-ANAC019 NAC domain (Arabidopsis thaliana, UniProt Q9C932 14-162); conditions: protein: recombinant; tags: GST; chain copies: 2; dsDNA, one strand shown
# T1 sequence: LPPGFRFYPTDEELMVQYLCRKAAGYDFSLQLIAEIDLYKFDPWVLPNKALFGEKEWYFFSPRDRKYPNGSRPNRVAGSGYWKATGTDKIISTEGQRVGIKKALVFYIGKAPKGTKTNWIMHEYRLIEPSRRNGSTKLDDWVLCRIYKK
# How it was run: as §1
# GST-NST2(1-184) = biological target: T2, GST-NST2(1-184) (Arabidopsis thaliana, UniProt Q9M274 1-184); conditions: protein: recombinant; tags: GST; chain copies: 2; dsDNA, one strand shown
# T2 sequence: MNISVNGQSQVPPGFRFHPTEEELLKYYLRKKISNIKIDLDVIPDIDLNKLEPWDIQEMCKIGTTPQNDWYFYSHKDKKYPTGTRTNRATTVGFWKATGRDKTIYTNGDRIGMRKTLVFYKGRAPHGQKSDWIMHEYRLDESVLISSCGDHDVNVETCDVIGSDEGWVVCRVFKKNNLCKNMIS
# How it was run: as §1
# GST-NTL8 NAC domain = biological target: T3, GST-NTL8 NAC domain (Arabidopsis thaliana, UniProt Q9XIN7 14-156); conditions: protein: recombinant; tags: GST; chain copies: 2; dsDNA, one strand shown
# T3 sequence: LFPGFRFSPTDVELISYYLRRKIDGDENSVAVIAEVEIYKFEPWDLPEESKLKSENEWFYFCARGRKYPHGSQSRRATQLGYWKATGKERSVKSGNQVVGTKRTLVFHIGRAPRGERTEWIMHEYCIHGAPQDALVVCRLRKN
# How it was run: as §1
# [1] = biological target: T4, GST-ANAC092(1-285) full length (Arabidopsis thaliana, UniProt Q9FKA0 1-285); conditions: protein: recombinant; tags: GST; chain copies: 2; dsDNA, one strand shown
# T4 sequence: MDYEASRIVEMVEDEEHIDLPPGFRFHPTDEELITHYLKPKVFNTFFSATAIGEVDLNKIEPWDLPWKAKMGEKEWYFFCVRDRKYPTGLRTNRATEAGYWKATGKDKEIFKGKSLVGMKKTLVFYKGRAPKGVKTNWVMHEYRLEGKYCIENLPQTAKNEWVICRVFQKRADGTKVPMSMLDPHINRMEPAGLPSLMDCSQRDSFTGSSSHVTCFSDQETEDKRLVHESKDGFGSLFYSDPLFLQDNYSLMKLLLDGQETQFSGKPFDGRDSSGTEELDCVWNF
# How it was run: as §1
# GST-NAP(1-166) = biological target: T5, GST-NAP(1-166) (Arabidopsis thaliana, UniProt O49255 1-166); conditions: protein: recombinant; tags: GST; chain copies: 2; dsDNA, one strand shown
# T5 sequence: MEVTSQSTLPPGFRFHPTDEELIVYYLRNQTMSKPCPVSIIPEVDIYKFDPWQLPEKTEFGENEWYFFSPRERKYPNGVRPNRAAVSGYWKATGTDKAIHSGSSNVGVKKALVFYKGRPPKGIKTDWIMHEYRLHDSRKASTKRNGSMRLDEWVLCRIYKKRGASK
# How it was run: as §1
# GST-WRKY1(266-371) = GST-WRKY1(266-371) (Arabidopsis thaliana, UniProt Q9SI37 266-371); conditions: protein: recombinant; tags: GST; dsDNA, one strand shown
# How it was run: as §1
# GST-ATAF1 NAC domain = biological target: T6, GST-ATAF1 NAC domain (Arabidopsis thaliana, UniProt Q39013 7-158); conditions: protein: recombinant; tags: GST; chain copies: 2; dsDNA, one strand shown
# T6 sequence: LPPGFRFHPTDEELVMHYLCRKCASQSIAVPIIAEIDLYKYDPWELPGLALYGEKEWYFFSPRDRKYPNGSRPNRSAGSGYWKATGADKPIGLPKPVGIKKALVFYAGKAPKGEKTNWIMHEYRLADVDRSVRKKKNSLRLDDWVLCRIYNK
# How it was run: as §1
# GST-WRKY1(266-371), sequence (Q9SI37 266-371): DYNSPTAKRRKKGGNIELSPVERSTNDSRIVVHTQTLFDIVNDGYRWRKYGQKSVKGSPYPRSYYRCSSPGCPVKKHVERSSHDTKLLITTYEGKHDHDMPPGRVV
# GST-NTL6(1-168), sequence (Q9SCK6 1-168): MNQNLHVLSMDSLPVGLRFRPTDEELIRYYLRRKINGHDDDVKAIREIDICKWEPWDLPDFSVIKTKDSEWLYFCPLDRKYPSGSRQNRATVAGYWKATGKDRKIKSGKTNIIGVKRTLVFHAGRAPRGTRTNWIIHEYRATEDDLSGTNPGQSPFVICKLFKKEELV
sequence,measurement,setting,value
AGGTTTCC,binding signal,GST-NTL6(1-168),0.052 E-score
same,binding signal,GST-ANAC019 NAC domain,0.0846 E-score
same,binding signal,GST-NST2(1-184),0.0833 E-score
same,binding signal,GST-NTL8 NAC domain,0.457 E-score
GGTCAATA,binding signal,[1],0.0505 E-score
same,binding signal,GST-NAP(1-166),0.0842 E-score
same,binding signal,GST-WRKY1(266-371),0.482 E-score
ACGGTCAA,binding signal,[1],0.0716 E-score
same,binding signal,GST-WRKY1(266-371),0.49 E-score
GGTCAACA,binding signal,GST-NST2(1-184),0.0705 E-score
same,binding signal,GST-WRKY1(266-371),0.493 E-score
CCTCTGAC,binding signal,GST-NTL8 NAC domain,0.12 E-score
same,binding signal,GST-WRKY1(266-371),0.408 E-score
CTCGGTCA,binding signal,GST-NTL8 NAC domain,0.0649 E-score
same,binding signal,GST-WRKY1(266-371),0.451 E-score
AAGTCGTC,binding signal,GST-NAP(1-166),0.156 E-score
same,binding signal,GST-WRKY1(266-371),0.419 E-score
GTCAAGAC,binding signal,[1],0.0871 E-score
same,binding signal,GST-WRKY1(266-371),0.446 E-score
TGAGTCAA,binding signal,[1],0.0797 E-score
same,binding signal,GST-WRKY1(266-371),0.48 E-score
GGGGGGAA,binding signal,GST-NTL8 NAC domain,0.453 E-score
AGGTCAAC,binding signal,GST-ATAF1 NAC domain,0.051 E-score
same,binding signal,GST-NTL8 NAC domain,0.0726 E-score
same,binding signal,GST-WRKY1(266-371),0.492 E-score
